Compound in this assay: C#CCNC(=O)CCSSCCC(=O)NCCc1ccc(C=O)c(C=O)c1
The assay is described as follows: lysine labeling ratio R10:1 (500 µM / 50 µM probe), SILAC-ABPP in living cells; higher = lower intrinsic lysine reactivity toward the probe, active = 2 or less. To be noted: HeLa; probe concentrations 500 vs 50 µM. The method in brief:
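R, given per lysine, is the filtered median high-probe/low-probe MS1 peptide ratio, with the median then taken across forward and reverse replicates. Cells were living SILAC light and heavy HeLa cells in PBS at room temperature, labelled with 50 µM or 500 µM of an alkyne-tagged, disulfide-linked lysine probe. The ceiling applied is 20.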

A number with no mark means an inactive call.

UniProt Q15149, sequence (Q15149 whole entry): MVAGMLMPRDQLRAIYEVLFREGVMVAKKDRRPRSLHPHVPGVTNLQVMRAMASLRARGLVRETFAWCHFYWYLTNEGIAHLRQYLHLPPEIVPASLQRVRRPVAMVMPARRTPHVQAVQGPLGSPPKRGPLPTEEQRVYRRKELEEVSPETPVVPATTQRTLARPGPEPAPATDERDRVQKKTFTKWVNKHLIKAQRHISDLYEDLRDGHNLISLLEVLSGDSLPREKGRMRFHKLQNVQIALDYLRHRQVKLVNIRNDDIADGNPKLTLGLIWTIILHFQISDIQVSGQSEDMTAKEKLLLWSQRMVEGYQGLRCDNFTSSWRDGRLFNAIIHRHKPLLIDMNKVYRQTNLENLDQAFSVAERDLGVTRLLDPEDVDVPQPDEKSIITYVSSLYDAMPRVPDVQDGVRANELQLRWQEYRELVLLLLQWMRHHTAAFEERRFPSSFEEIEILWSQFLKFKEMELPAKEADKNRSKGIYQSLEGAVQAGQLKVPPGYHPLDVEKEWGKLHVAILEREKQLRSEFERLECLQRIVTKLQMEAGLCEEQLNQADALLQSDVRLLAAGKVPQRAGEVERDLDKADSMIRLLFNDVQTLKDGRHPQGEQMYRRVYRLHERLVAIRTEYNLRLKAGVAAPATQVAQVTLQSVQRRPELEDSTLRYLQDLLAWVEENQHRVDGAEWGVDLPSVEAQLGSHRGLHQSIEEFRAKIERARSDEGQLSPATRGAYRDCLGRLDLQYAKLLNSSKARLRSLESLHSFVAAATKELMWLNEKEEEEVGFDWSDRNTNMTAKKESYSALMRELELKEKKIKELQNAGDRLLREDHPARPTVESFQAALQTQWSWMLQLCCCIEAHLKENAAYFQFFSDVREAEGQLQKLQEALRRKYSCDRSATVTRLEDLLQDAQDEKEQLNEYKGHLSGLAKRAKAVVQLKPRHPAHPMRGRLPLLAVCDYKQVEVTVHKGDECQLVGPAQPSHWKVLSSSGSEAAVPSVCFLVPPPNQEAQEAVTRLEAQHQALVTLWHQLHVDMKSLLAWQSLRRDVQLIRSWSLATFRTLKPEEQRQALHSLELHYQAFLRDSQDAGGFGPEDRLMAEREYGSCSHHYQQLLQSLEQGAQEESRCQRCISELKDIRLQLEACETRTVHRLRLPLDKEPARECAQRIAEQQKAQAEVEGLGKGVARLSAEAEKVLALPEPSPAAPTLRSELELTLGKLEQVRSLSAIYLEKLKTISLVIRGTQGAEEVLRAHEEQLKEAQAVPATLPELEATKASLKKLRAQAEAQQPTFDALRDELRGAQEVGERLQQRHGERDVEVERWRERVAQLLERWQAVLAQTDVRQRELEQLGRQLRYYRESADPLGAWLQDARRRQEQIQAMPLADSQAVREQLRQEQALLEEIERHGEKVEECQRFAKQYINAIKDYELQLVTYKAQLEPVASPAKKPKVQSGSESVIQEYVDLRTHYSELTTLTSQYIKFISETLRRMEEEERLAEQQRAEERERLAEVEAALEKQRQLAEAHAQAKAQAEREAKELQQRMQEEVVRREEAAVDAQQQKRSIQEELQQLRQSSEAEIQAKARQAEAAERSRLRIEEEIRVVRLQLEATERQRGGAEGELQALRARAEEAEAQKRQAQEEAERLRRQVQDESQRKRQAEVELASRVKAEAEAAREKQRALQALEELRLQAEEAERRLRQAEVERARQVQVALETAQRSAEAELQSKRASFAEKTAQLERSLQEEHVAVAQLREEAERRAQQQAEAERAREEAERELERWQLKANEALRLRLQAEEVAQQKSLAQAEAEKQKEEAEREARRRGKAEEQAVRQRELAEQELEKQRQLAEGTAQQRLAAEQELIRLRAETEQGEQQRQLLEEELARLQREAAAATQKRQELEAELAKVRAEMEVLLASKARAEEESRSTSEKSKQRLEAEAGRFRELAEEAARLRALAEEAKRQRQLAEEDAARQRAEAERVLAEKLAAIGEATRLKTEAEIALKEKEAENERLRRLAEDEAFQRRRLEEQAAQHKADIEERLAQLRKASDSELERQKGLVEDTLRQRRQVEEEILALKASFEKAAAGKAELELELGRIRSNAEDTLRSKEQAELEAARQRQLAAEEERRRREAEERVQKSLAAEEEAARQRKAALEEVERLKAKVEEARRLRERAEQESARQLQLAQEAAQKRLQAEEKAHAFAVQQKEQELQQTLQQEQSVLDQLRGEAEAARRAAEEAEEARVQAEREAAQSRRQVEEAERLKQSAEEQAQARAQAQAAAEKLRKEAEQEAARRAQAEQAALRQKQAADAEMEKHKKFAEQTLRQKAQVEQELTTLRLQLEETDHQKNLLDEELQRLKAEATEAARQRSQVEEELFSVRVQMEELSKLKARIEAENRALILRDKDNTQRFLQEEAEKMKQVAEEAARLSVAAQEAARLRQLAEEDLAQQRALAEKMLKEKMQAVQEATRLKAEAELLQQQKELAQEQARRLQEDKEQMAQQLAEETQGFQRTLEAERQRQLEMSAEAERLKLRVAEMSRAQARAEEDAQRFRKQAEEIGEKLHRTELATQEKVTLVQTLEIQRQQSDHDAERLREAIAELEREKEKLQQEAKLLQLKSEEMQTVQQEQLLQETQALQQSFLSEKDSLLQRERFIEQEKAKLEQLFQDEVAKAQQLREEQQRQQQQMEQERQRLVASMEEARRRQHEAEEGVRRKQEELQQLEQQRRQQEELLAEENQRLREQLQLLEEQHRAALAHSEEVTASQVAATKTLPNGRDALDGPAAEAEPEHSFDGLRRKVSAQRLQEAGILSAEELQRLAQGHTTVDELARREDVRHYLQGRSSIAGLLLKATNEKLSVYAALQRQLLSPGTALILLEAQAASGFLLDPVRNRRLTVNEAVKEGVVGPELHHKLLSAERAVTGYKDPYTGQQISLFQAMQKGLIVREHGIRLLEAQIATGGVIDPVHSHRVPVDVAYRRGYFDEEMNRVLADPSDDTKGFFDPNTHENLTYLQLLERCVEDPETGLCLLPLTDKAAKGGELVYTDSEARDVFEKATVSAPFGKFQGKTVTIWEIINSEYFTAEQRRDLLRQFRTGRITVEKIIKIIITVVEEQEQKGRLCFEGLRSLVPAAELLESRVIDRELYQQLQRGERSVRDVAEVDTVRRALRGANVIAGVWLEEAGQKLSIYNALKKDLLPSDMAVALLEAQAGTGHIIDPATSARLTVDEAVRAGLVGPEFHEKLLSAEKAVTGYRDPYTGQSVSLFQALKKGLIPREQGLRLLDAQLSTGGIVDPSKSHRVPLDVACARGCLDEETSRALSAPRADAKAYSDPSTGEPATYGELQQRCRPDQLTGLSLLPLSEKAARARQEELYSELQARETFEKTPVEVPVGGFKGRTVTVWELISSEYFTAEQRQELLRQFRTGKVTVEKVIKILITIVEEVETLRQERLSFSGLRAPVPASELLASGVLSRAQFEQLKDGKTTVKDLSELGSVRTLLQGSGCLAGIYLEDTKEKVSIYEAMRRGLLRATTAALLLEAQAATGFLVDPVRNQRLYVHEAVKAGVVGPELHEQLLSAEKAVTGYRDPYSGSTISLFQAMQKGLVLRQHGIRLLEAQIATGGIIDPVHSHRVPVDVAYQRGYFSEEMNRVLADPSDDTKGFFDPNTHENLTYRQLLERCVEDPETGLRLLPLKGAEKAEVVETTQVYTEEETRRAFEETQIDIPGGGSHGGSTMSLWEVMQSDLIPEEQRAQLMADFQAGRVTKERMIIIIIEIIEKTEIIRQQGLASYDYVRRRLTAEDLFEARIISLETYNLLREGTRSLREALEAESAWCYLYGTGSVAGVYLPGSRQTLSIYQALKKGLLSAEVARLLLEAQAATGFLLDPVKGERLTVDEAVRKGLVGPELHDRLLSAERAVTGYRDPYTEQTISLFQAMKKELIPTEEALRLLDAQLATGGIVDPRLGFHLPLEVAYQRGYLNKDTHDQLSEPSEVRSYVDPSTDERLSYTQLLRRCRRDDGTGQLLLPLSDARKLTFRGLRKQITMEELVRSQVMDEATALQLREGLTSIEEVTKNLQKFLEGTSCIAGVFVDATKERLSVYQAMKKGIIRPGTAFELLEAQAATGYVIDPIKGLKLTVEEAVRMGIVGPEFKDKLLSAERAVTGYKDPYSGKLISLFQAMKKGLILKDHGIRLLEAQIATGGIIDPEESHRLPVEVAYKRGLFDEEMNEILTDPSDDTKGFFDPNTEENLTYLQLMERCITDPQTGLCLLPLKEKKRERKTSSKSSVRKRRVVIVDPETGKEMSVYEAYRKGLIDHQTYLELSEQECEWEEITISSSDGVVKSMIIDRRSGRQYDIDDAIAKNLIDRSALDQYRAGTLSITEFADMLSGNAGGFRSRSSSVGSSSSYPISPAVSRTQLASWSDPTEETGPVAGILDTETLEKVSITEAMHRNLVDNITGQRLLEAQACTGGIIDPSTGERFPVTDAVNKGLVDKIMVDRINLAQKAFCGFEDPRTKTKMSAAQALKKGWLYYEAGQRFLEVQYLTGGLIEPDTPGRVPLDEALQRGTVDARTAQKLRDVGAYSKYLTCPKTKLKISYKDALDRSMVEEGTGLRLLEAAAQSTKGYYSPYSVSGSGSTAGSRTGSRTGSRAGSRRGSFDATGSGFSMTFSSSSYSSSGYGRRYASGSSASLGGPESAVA
UniProt P48047, sequence (P48047 whole entry): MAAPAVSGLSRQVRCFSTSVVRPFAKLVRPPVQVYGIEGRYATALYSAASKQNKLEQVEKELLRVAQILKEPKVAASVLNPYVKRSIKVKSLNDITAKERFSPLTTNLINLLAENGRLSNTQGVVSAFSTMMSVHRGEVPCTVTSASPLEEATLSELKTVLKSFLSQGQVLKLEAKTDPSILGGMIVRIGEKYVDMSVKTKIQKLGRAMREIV
UniProt P48509, sequence (P48509 whole entry): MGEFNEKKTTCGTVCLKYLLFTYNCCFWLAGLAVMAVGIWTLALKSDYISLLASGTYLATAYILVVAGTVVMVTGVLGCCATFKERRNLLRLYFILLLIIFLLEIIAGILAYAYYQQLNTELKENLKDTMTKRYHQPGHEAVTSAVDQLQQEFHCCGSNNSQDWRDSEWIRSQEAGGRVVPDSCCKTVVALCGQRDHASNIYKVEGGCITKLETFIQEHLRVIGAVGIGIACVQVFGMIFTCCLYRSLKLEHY

Regarding “ITGAV (lysine site: K533) (UniProt P06756)”, the “lysine labeling ratio R10:1” value is 1.58 (active).

Consider “RPL5 (lysine site: K197) (UniProt P46777)”, for which the “lysine labeling ratio R10:1” value is 1.37 (active).

As to “TXNRD1 (lysine site: K396) (UniProt Q16881)”, the “lysine labeling ratio R10:1” value was 2.09.

For “FRAS1 (lysine site: K3278) (UniProt Q86XX4)”, the “lysine labeling ratio R10:1” value was 2.1.

“RPL4 (lysine site: K182) (UniProt P36578)”: the “lysine labeling ratio R10:1” value is 1.85 (active).

Turning to UniProt Q8WXI7 (lysine site: K10462), the “lysine labeling ratio R10:1” value is 1.27 (active).

Take “EDIL3 (lysine site: K429) (UniProt O43854)”: the “lysine labeling ratio R10:1” value is 1.21 (active).

For the target UniProt P61077 (lysine site: K8), the “lysine labeling ratio R10:1” value is 3.43.

For the target “PTBP1 (lysine site: K137) (UniProt P26599)”, the “lysine labeling ratio R10:1” value is 3.2.

Regarding UniProt P60709 (lysine site: K18), the “lysine labeling ratio R10:1” value is 4.98.

For the target “MYH9 (lysine site: K1459) (UniProt P35579)”, the “lysine labeling ratio R10:1” value is 1.3 (active).

In the case of “EDIL3 (lysine site: K431) (UniProt O43854)”, the “lysine labeling ratio R10:1” value was 1.29 (active).

For “LRP6 (lysine site: K1053) (UniProt O75581)”, the “lysine labeling ratio R10:1” value was 2.76.

For UniProt P62258 (lysine site: K12), the “lysine labeling ratio R10:1” value is 7.18.

As for “RBMX (lysine site: K86) (UniProt P38159)”, the “lysine labeling ratio R10:1” value was 2.06.

UniProt P62316 (lysine site: K118): the “lysine labeling ratio R10:1” value is 6.15.

As to “IGF1R (lysine site: K474) (UniProt P08069)”, the “lysine labeling ratio R10:1” value is 3.24.

With “VIM (lysine site: K188) (UniProt P08670)”, the “lysine labeling ratio R10:1” value is 11.1.

For the target “SPTAN1 (lysine site: K2187) (UniProt Q13813)”, the “lysine labeling ratio R10:1” value was 5.14.

“TMEM97 (lysine site: K130) (UniProt Q5BJF2)”: the “lysine labeling ratio R10:1” value is 3.33.

“TKT (lysine site: K283) (UniProt P29401)”: the “lysine labeling ratio R10:1” value was 7.35.

As to “EPCAM (lysine site: K168) (UniProt P16422)”, the “lysine labeling ratio R10:1” value is 6.35.

Regarding “GAPDH (lysine site: K5) (UniProt P04406)”, the “lysine labeling ratio R10:1” value was 1.43 (active).

Turning to “ITGA4 (lysine site: K526) (UniProt P13612)”, the “lysine labeling ratio R10:1” value is 1.76 (active).

With UniProt Q15149 (lysine site: K2396), the “lysine labeling ratio R10:1” value is 2.3.

As for “SPTAN1 (lysine site: K1856) (UniProt Q13813)”, the “lysine labeling ratio R10:1” value is 5.67.

On to “MSN (lysine site: K391) (UniProt P26038)”, for which the “lysine labeling ratio R10:1” value is 1.79 (active).

On to “DDX23 (lysine site: K204) (UniProt Q9BUQ8)”, for which the “lysine labeling ratio R10:1” value was 0.85 (active).

In the case of “CAPZB (lysine site: K223) (UniProt P47756)”, the “lysine labeling ratio R10:1” value was 2.76.

Turning to “KPNB1 (lysine site: K211) (UniProt Q14974)”, the “lysine labeling ratio R10:1” value is 2.19.

For the target “CYR61 (lysine site: K203) (UniProt O00622)”, the “lysine labeling ratio R10:1” value was 2.96.

For the target “KIAA1549 (lysine site: K1195) (UniProt Q9HCM3)”, the “lysine labeling ratio R10:1” value is 2.77.

In the case of UniProt P83731 (lysine site: K93), the “lysine labeling ratio R10:1” value was 6.58.

With “PDIA3 (lysine site: K104) (UniProt P30101)”, the “lysine labeling ratio R10:1” value was 1.07 (active).

“IQGAP1 (lysine site: K1128) (UniProt P46940)”: the “lysine labeling ratio R10:1” value is 2.31.

Regarding UniProt Q9UHI8 (lysine site: K619), the “lysine labeling ratio R10:1” value is 2.67.

Consider “NUMA1 (lysine site: K1667) (UniProt Q14980)”, for which the “lysine labeling ratio R10:1” value was 0.807 (active).

As for UniProt P48047 (lysine site: K60), the “lysine labeling ratio R10:1” value was 2.17.

“CDH13 (lysine site: K161) (UniProt P55290)”: the “lysine labeling ratio R10:1” value is 6.29.

As to “HSPA8 (lysine site: K328) (UniProt P11142)”, the “lysine labeling ratio R10:1” value was 3.91.

Take UniProt Q15149 (lysine site: K4348): the “lysine labeling ratio R10:1” value was 1.12 (active).

For “TUFM (lysine site: K91) (UniProt P49411)”, the “lysine labeling ratio R10:1” value was 2.38.

In the case of “CRIM1 (lysine site: K171) (UniProt Q9NZV1)”, the “lysine labeling ratio R10:1” value was 2.01.

Regarding “ADAM15 (lysine site: K660) (UniProt Q13444)”, the “lysine labeling ratio R10:1” value was 4.34.

Take UniProt Q15149 (lysine site: K923): the “lysine labeling ratio R10:1” value is 9.2.

On to “RARS (lysine site: K557) (UniProt P54136)”, for which the “lysine labeling ratio R10:1” value is 1.64 (active).

For “L1CAM (lysine site: K515) (UniProt P32004)”, the “lysine labeling ratio R10:1” value is 1.77 (active).

In the case of “H2AFX (lysine site: K37) (UniProt P16104)”, the “lysine labeling ratio R10:1” value was 2.89.

“ST13 (lysine site: K230) (UniProt P50502)”: the “lysine labeling ratio R10:1” value is 4.87.

Turning to “NUMA1 (lysine site: K1625) (UniProt Q14980)”, the “lysine labeling ratio R10:1” value was 3.65.

Take “TPM4 (lysine site: K13) (UniProt P67936)”: the “lysine labeling ratio R10:1” value is 3.28.

In the case of “MSN (lysine site: K400) (UniProt P26038)”, the “lysine labeling ratio R10:1” value is 3.75.

For the target “PTPRM (lysine site: K234) (UniProt P28827)”, the “lysine labeling ratio R10:1” value is 1.53 (active).

As for “ATAD3B (lysine site: K104) (UniProt Q5T9A4)”, the “lysine labeling ratio R10:1” value was 0.547 (active).

As for UniProt P05787 (lysine site: K295), the “lysine labeling ratio R10:1” value was 11.9.

Take “CD151 (lysine site: K127) (UniProt P48509)”: the “lysine labeling ratio R10:1” value is 2.31.

As to “MYH9 (lysine site: K1648) (UniProt P35579)”, the “lysine labeling ratio R10:1” value is 1.22 (active).

On to UniProt P60866 (lysine site: K34), for which the “lysine labeling ratio R10:1” value is 0.547 (active).

As for “ITGB1 (lysine site: K134) (UniProt P05556)”, the “lysine labeling ratio R10:1” value was 1.83 (active).

In the case of “L1CAM (lysine site: K56) (UniProt P32004)”, the “lysine labeling ratio R10:1” value is 3.74.

Consider “FKBP4 (lysine site: K181) (UniProt Q02790)”, for which the “lysine labeling ratio R10:1” value is 1.43 (active).

Consider UniProt Q32P28 (lysine site: K363), for which the “lysine labeling ratio R10:1” value is 4.24.

On to UniProt Q6NZI2 (lysine site: K265), for which the “lysine labeling ratio R10:1” value is 4.28.

As to UniProt Q15149 (lysine site: K2255), the “lysine labeling ratio R10:1” value was 4.45.

Turning to UniProt Q9NY47 (lysine site: K270), the “lysine labeling ratio R10:1” value was 2.85.

“ROBO1 (lysine site: K304) (UniProt Q9Y6N7)”: the “lysine labeling ratio R10:1” value is 3.14.

Turning to “CACNA2D1 (lysine site: K106) (UniProt P54289)”, the “lysine labeling ratio R10:1” value is 3.84.

In the case of “IGF2R (lysine site: K2338) (UniProt P11717)”, the “lysine labeling ratio R10:1” value is 1.29 (active).

With “AHNAK (lysine site: K563) (UniProt Q09666)”, the “lysine labeling ratio R10:1” value is 2.5.

For UniProt Q9UHN6 (lysine site: K1278), the “lysine labeling ratio R10:1” value was 1.31 (active).

For “LAMA5 (lysine site: K2451) (UniProt O15230)”, the “lysine labeling ratio R10:1” value was 3.17.

On to “RTN4 (lysine site: K1066) (UniProt Q9NQC3)”, for which the “lysine labeling ratio R10:1” value was 3.4.

Consider “IARS (lysine site: K132) (UniProt P41252)”, for which the “lysine labeling ratio R10:1” value is 1.68 (active).

“RPL4 (lysine site: K294) (UniProt P36578)”: the “lysine labeling ratio R10:1” value is 3.4.

With “RDX (lysine site: K520) (UniProt P35241)”, the “lysine labeling ratio R10:1” value was 1.76 (active).

In the case of UniProt Q15149 (lysine site: K2339), the “lysine labeling ratio R10:1” value is 4.2.

For the target UniProt P06576 (lysine site: K264), the “lysine labeling ratio R10:1” value is 4.08.

Turning to “PLXNB2 (lysine site: K1159) (UniProt O15031)”, the “lysine labeling ratio R10:1” value was 1.75 (active).

As for UniProt Q99623 (lysine site: K250), the “lysine labeling ratio R10:1” value was 3.72.

As to “KPNB1 (lysine site: K867) (UniProt Q14974)”, the “lysine labeling ratio R10:1” value was 1.36 (active).

As for “ITGA2 (lysine site: K261) (UniProt P17301)”, the “lysine labeling ratio R10:1” value was 1.26 (active).

Regarding “XRCC6 (lysine site: K317) (UniProt P12956)”, the “lysine labeling ratio R10:1” value was 3.53.

On to “WNT5A (lysine site: K208) (UniProt P41221)”, for which the “lysine labeling ratio R10:1” value was 2.67.

In the case of UniProt Q15149 (lysine site: K1520), the “lysine labeling ratio R10:1” value was 3.8.

In the case of “SSBP1 (lysine site: K81) (UniProt Q04837)”, the “lysine labeling ratio R10:1” value was 4.93.

For the target UniProt Q9BSJ8 (lysine site: K197), the “lysine labeling ratio R10:1” value was 5.31.

Consider “FLNA (lysine site: K578) (UniProt P21333)”, for which the “lysine labeling ratio R10:1” value was 1.25 (active).

On to UniProt Q5XKE5 (lysine site: K350), for which the “lysine labeling ratio R10:1” value is 4.43.

As to UniProt P48047 (lysine site: K98), the “lysine labeling ratio R10:1” value was 1.89 (active).

As for “PTPRF (lysine site: K906) (UniProt P10586)”, the “lysine labeling ratio R10:1” value was 4.94.

For “SPTBN1 (lysine site: K497) (UniProt Q01082)”, the “lysine labeling ratio R10:1” value is 2.59.

As for “EPCAM (lysine site: K129) (UniProt P16422)”, the “lysine labeling ratio R10:1” value was 6.18.

Consider “NSUN2 (lysine site: K257) (UniProt Q08J23)”, for which the “lysine labeling ratio R10:1” value is 1.71 (active).

Regarding “RPS3A (lysine site: K167) (UniProt P61247)”, the “lysine labeling ratio R10:1” value is 1.82 (active).

With UniProt O95084 (lysine site: K270), the “lysine labeling ratio R10:1” value is 2.67.

With UniProt Q99500 (lysine site: K27), the “lysine labeling ratio R10:1” value is 1.9 (active).

As for UniProt Q6NZI2 (lysine site: K260), the “lysine labeling ratio R10:1” value is 4.28.

In the case of UniProt P16144 (lysine site: K151), the “lysine labeling ratio R10:1” value is 1.53 (active).

Turning to UniProt Q16181 (lysine site: K373), the “lysine labeling ratio R10:1” value was 2.37.

As to “RPS19 (lysine site: K7) (UniProt P39019)”, the “lysine labeling ratio R10:1” value is 4.55.

Turning to UniProt Q9BZM4 (lysine site: K192), the “lysine labeling ratio R10:1” value is 1.43 (active).

Take UniProt P04626 (lysine site: K200): the “lysine labeling ratio R10:1” value is 6.23.

“FAT1 (lysine site: K2562) (UniProt Q14517)”: the “lysine labeling ratio R10:1” value is 1.58 (active).

Source of the values: the supplement of paper PMC11001985.
